Only some compounds are listed: those with a hit (about 2.4% of all), similar ones and a draw of the others.
D2 ag-1: Beta-Arrestin HTS for Positive Allosteric Modulators of the Human D2 Dopamine Receptor: Agonists | D(2) dopamine receptor (Homo sapiens), P14416 | DiscoveRx PathHunter D2 beta-arrestin, luminescence, 90 min; 100% = 57 uM dopamine signal | activation, % (concentration not given with the values) | 360,000 tested, 0.084% active | AID 624465, 2012; in the data active means activation above about 40%; inconclusive means between about 15% and that limit
Target sequence (P14416 whole entry, looked up): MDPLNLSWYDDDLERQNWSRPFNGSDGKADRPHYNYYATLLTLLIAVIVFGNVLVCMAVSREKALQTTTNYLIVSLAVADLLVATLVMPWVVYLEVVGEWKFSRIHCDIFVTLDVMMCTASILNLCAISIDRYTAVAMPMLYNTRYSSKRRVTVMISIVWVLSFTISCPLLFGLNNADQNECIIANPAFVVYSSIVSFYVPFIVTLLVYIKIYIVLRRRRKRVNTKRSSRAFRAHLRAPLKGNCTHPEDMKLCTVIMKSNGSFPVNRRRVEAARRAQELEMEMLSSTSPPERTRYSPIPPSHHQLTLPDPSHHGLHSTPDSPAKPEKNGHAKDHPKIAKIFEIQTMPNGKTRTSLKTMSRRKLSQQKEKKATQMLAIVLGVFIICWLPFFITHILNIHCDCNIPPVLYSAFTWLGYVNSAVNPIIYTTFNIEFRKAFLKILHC
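Agonist mode: compounds alone added to overnight-plated D2 PathHunter cells for 90 min at 37 C, with 57 uM final dopamine (EC100) defining full response. Beta-arrestin recruitment detected by chemiluminescent reagent, read after 1 h at ambient temperature.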
D2 PAM-1: HTS Assay for Positive Allosteric Modulators of the Human D2 Dopamine Receptor: Primary Screen for Potentiators | D(2) dopamine receptor (Homo sapiens), P14416 | 340,000 tested, 0.34% active | HEK293 T-REx D2, calcium flux, EC20 dopamine potentiation | potentiation, % at 10 µM | AID 485347, 2010;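 active means potentiation over 3 SD above the plate norm, cut at about 30% in these data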
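Tetracycline-induced Hek293 Trex D2 cells, force-coupled to calcium, loaded with no-wash calcium dye. Compound added with 180 s kinetic read for agonism, then EC20 dopamine and a further 180 s read for potentiation.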
D2 ag-2: HTS Assay for Allosteric Agonists of the Human D2 Dopamine Receptor: Primary Screen for Agonists. HEK293 T-REx D2 cells, calcium flux agonist mode. AID 485358, 2010. 340,000 tested, 0.53% active. activation, % at 2 µM;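 active means activation over 3 SD above normal in the single-dose calcium agonist read, cut at about 30% in these data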
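Agonism is scored from calcium flux in a force-coupled, inducible HEK293 cell line expressing D2, read kinetically for 180 s after compound addition against dopamine controls.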
D2 PAM-2: Beta-Arrestin HTS for Positive Allosteric Modulators of the Human D2 Dopamine Receptor: Potentiators | D(2) dopamine receptor (Homo sapiens), P14416 | DiscoveRx D2 beta-arrestin cells, luminescence, 90 min; 100% = 57 uM dopamine signal | potentiation, % (no concentration beside the values) | 360,000 tested, 0.23% active | AID 624464, 2012; in the data active means potentiation above about 50%; inconclusive means mostly about 30% to 49%
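PathHunter beta-arrestin assay in DiscoveRx D2 cells. Compounds were added with an EC20 of dopamine (50 nM final) for 90 min at 37 deg C. Luminescence was read 1 h after detection reagent, with 57 uM dopamine as the EC100 control.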
D2 antagonist: HTS Assay for Allosteric Antagonists of the Human D2 Dopamine Receptor: Primary Screen for Antagonists; HEK293 TREx D2 cells, calcium flux, dopamine EC80; inhibition, % at 10 µM; 340,000 tested, 2% active; AID 485344, 2010; in the data active means inhibition above about 30%; inactive means below that, where a call was filed
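HEK293 T-REx D2 cells, tet-induced, calcium dye no-wash. Cpd pintool add, 180 s kinetic, then EC80 DA, 180 s kinetic. Ca flux read.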
Hits are given with their value.

`CCOc1ccccc1NC(=O)NNS(=O)(=O)c1ccc([N+](=O)[O-])cc1` gave D2 ag-1 inactive, D2 PAM-1 inactive, D2 ag-2 inactive, D2 PAM-2 inactive and D2 antagonist inactive.
For COCCn1c(SCC(=O)Nc2ccccc2OC)nc2ccccc21 the results were D2 ag-1 inactive, D2 PAM-1 inactive, D2 ag-2 inactive, D2 PAM-2 inactive and D2 antagonist 35.
For Cc1ccc(S(=O)(=O)NCCSc2nncn2C)cc1 the results were D2 ag-1 inactive, D2 PAM-1 35.1, D2 ag-2 inactive, D2 PAM-2 inactive and D2 antagonist inactive.
CCCc1nc2ccccc2n2c(-c3cccc(C)c3)c3c(=O)n(C)c(=O)n(C)c3c12 was read as D2 ag-2 inactive.
For COc1ccc(CNC(=O)CN(C(=O)c2snc(C(N)=O)c2N)c2ccc(F)cc2)cc1 the results were D2 ag-1 inactive, D2 PAM-1 inactive, D2 ag-2 inactive, D2 PAM-2 inactive and D2 antagonist inactive.
For CCN(C(=O)Cc1c(C(=O)O)[nH]c2ccccc12)c1ccc(OC)cc1 the results were D2 ag-1 inactive, D2 PAM-1 inactive, D2 ag-2 inactive, D2 PAM-2 inactive and D2 antagonist 53.3.
Screening O=C(c1cc(-c2ccc(F)cc2)on1)N1CCCCCC1 returned D2 ag-1 inactive, D2 PAM-1 34, D2 ag-2 inactive, D2 PAM-2 inactive and D2 antagonist inactive.
For COC(=O)CNC(c1ccccc1)c1cc(Br)ccc1NC(=O)c1cc(OC)c(OC)c(OC)c1 (configuration not stated) the results were D2 PAM-1 inactive and D2 ag-2 inactive.
`COCCn1c(-c2ccc(-c3ccccc3Cl)o2)nc2c1c(=O)[nH]c(=O)n2CC(C)C` gave D2 ag-1 inactive, D2 PAM-1 inactive, D2 ag-2 inactive, D2 PAM-2 inactive and D2 antagonist inactive.
COCC1CCN(C(=O)c2ccc3oc(CCCc4ccccc4)nc3c2)C1 (configuration not stated) was read as D2 ag-1 inactive, D2 PAM-1 44, D2 ag-2 inactive, D2 PAM-2 inactive and D2 antagonist inactive.
For CCc1ccc(-c2cc(C)no2)cc1S(=O)(=O)NCCc1ccccc1 the results were D2 ag-1 inactive, D2 PAM-1 inactive, D2 ag-2 inactive, D2 PAM-2 inactive and D2 antagonist 30.
For CCOC(=O)N1CCN(CC(O)COc2ccccc2C(C)C)CC1 (configuration not stated) the results were D2 ag-1 inactive, D2 PAM-1 inactive, D2 ag-2 inactive, D2 PAM-2 inactive and D2 antagonist inactive.
CC1(C)CC(=O)c2cc(OCC(=O)NCCN3CCCc4ccccc43)ccc2O1 was read as D2 ag-1 inactive, D2 PAM-1 inactive, D2 ag-2 33.5, D2 PAM-2 inactive and D2 antagonist inactive.
Screening O=C(Nc1cccc([N+](=O)[O-])c1)C1CC(=O)N(C2CCCCC2)C1 (configuration not stated) returned D2 ag-1 inactive, D2 PAM-1 inactive, D2 ag-2 inactive, D2 PAM-2 inactive and D2 antagonist 31.
NC(=S)N=Nc1c(O)n(Cc2ccc(F)cc2)c2ccccc12 was read as D2 ag-1 inactive, D2 PAM-1 inactive, D2 ag-2 inactive, D2 PAM-2 inactive and D2 antagonist inactive.
`Cc1cc(C)nc(SCc2cn3ccccc3n2)n1` gave D2 ag-1 inactive, D2 PAM-1 inactive, D2 ag-2 inactive, D2 PAM-2 inactive and D2 antagonist 38.3.
For Cc1onc(-c2ccc(Cl)cc2Cl)c1C(=O)/C=C/N(C)C the results were D2 ag-1 inactive, D2 PAM-1 inactive, D2 ag-2 inactive, D2 PAM-2 inactive and D2 antagonist inactive.
For CCOCc1cc(=O)[nH]c(SC)n1 the results were D2 ag-1 inactive, D2 PAM-1 inactive, D2 ag-2 inactive, D2 PAM-2 inactive and D2 antagonist 30.
`Cn1c(N)c(C(=O)CSc2nnc(-c3ccccc3F)n2N)c(=O)n(C)c1=O` gave D2 ag-1 inactive, D2 PAM-1 inactive, D2 ag-2 inactive, D2 PAM-2 inactive and D2 antagonist 33.7.
For CCN(CC)c1ccc(NC(=O)c2cccc(OC)c2)c(C)c1 the results were D2 ag-1 inactive, D2 PAM-1 inactive, D2 ag-2 inactive, D2 PAM-2 inactive and D2 antagonist inactive.
For O=S(=O)(c1ccccc1)N1N=C(c2cccs2)CC1c1ccc(Br)cc1 (configuration not stated) the results were D2 ag-1 inactive, D2 PAM-1 34.6, D2 ag-2 inactive, D2 PAM-2 inactive and D2 antagonist inactive.
For CC1CCCCN1C(=O)CN1CCC(c2nc3ccc(Cl)cc3[nH]2)CC1 (configuration not stated) the results were D2 ag-1 inactive, D2 PAM-1 inactive, D2 ag-2 inactive, D2 PAM-2 inactive and D2 antagonist inactive.
`COC(=O)C1=C(C)NC(=O)C1(NC(=O)c1ccc(Cl)cc1)C(F)(F)F` (configuration not stated) gave D2 PAM-1 inactive and D2 ag-2 inactive.
For Clc1ccc(CN2CCC(Cc3ccccc3)CC2)cc1 the results were D2 ag-1 inactive, D2 PAM-1 inactive, D2 ag-2 inactive, D2 PAM-2 inactive and D2 antagonist 48.
O=C(NCC(c1ccco1)N1CCN(c2ccccc2F)CC1)C(=O)NC1CCCC1 (configuration not stated) was read as D2 ag-1 inactive, D2 PAM-1 inactive, D2 ag-2 inactive, D2 PAM-2 inactive and D2 antagonist inactive.
Screening O=C(OCCN1C(=O)c2cccc3c(N4CCOCC4)ccc(c23)C1=O)c1cc(Cl)cc(Cl)c1 returned D2 PAM-1 inactive, D2 ag-2 48 and D2 antagonist inactive.
`COc1ccc(C(=O)NCc2ccc3c(c2)CCN3C(C)=O)c(OC)c1` gave D2 PAM-1 inactive and D2 ag-2 inactive.
`CCCCC(=O)OCc1nc2ccccc2s1` gave D2 ag-1 inactive, D2 PAM-1 42, D2 ag-2 inactive, D2 PAM-2 inactive and D2 antagonist inactive.
CCCc1nnc(SCC(=O)N2CCCC2)n1Cc1ccco1 was read as D2 ag-1 inactive, D2 PAM-1 inactive, D2 ag-2 40, D2 PAM-2 inactive and D2 antagonist inactive.
For O=C(Nc1ccc(Br)cc1F)C1CCN(c2nc3ccccc3[nH]2)CC1 the results were D2 PAM-1 inactive and D2 ag-2 inactive.
